# Measurements published in PubChem BioAssay.
# Potency and affinity values are given separately. Records with an inconclusive call do not appear. Entries that show only a call come without a potency. Unmarked numbers belong to inactive results. Activity calls are given as the source filed them.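 How the source made its calls, unless noted: active means a dose-response fit showing signal loss, with half-maximal concentration no higher than twice the top tested dose; inconclusive means flat fit between 30% and 70% signal loss, or poor fit; inactive means the rest.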
# What was measured:
# [1] = viability loss in HepG2 hepatoma cells – cell-based, cherry-picks, set 2, cytotoxicity control, dose response (AID 687002)
# [2] = viability loss in HeLa cells – cell-based, ATP luminescence, cherry-pick samples, cytotoxicity control, dose response (AID 687004;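 active means a fitted half-maximal concentration no higher than twice the top valid tested dose, with signal falling as cells die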)
# [3] = PAX8 transcriptional activity inhibition in RMG-I – RMG-I cells, luciferase, cherry-pick, dose response (AID 687027;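 active means every replicate test run called active, with the signal dropping as expected and potency within twice the top valid dose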)
# [4] = RMG-1 ovarian cancer cell viability loss – cherry-pick, dose response (AID 687029;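 active means signal drop whose fitted half-maximal concentration is at most twice the top valid dose, in every test run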;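 further: cells exposed to compound for 96 hours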)
# [5] = IOSE-T80 viability loss, PAX8-independent line – cell-based, cherry-pick, selectivity assay for PAX8 inhibitor project, dose response (AID 687032;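 active means fitted half-maximal concentration for viability loss no higher than twice the top valid dose, in every repeat run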;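 further: cells exposed to compound for 96 h before reading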)
# [6] = CMV-driven luciferase expression suppression in HEK293 – cell-based, luminescence, dry powder, counter-screen for Pax8 inhibitor project, dose response (AID 743020;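 active means signal-lowering compounds whose fitted half-maximal concentration is at or below twice the top tested dose in every run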;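 further: HEK293 cells stably expressing the CMV luciferase reporter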)
# [7] = general cell-killing toxicity readout – plate reader, dry powder samples, cytotoxicity control for PAX8 inhibitor project, dose response (AID 743021; call rule not given here)
compound,measurement,setting,value
Cc1cc(C)c(NC(=O)C2CCCN2CCC(C)C)c(C)c1 (configuration not stated),outcome,[1],inactive
Fc1ccccc1NC(=S)NCCc1cccc(Cl)c1,outcome,[1],inactive
same,outcome,[2],inactive
C[C@H](CO)N1C[C@H](C)[C@@H](CN(C)Cc2ccc(Oc3ccccc3)cc2)Oc2ccc(NS(=O)(=O)c3cn(C)cn3)cc2CC1=O,outcome,[1],inactive
same,outcome,[2],inactive
O=C(CSc1ncnc2c1cnn2-c1cccc(Cl)c1)NCC1CCCO1 (configuration not stated),outcome,[1],inactive
same,outcome,[2],inactive
Cc1cc(C)c(NC(=O)C2CCCN2C(=O)NC2CCCCC2)c(C)c1 (configuration not stated),outcome,[1],inactive
same,outcome,[2],inactive
C[C@@H]1CN([C@H](C)CO)S(=O)(=O)c2ccc(C#Cc3ccccn3)cc2O[C@H]1CN(C)Cc1ccccc1,outcome,[1],inactive
same,outcome,[2],inactive
COC(=O)C1=C(C)N(Cc2ccc(Br)cc2)C(=S)NC1c1ccccc1 (configuration not stated),outcome,[1],inactive
same,outcome,[2],inactive
O=C(NC(=S)Nc1cc(Cl)ccc1N1CCOCC1)c1ccccc1[N+](=O)[O-],outcome,[1],inactive
same,outcome,[2],inactive
COc1ccccc1NC(=S)NCc1ccc(Cl)cc1,outcome,[1],inactive
same,outcome,[2],inactive
Cc1ccc2nc(C)c3c(c2c1)OC(C(C)(Cl)Br)C3 (configuration not stated),outcome,[1],inactive
CCc1ccc(C(C)NC(=S)NCc2ccc(F)cc2)cc1 (configuration not stated),outcome,[1],inactive
same,outcome,[2],inactive
COc1ccc(C(=O)NC(=S)Nc2ccccc2N2CCCCC2)cc1[N+](=O)[O-],outcome,[1],inactive
same,outcome,[2],inactive
COC(=O)C1=C(C)N(CC(C)C)C(=S)NC1c1ccc(-c2ccccc2)cc1 (configuration not stated),outcome,[1],inactive
CCc1ccc(C(=O)NC(=S)NCc2cccnc2)cc1,outcome,[1],inactive
same,outcome,[2],inactive
COC(=O)C1=C(C)N(Cc2ccccc2)C(=S)N[C@H]1c1cccc(C(F)(F)F)c1,outcome,[1],inactive
COC(=O)C1=C(C)N(Cc2ccc(Cl)cc2)C(=S)NC1c1ccc(Br)cc1 (configuration not stated),outcome,[1],inactive
same,outcome,[2],inactive
S=C(NCCCc1ccccc1)Nc1ccccc1,outcome,[1],inactive
same,outcome,[2],inactive
COC(=O)C1=C(C)N(Cc2ccc(F)cc2)C(=S)NC1c1ccc(F)cc1 (configuration not stated),outcome,[1],inactive
C[C@H](CO)N1C[C@H](C)[C@H](CN(C)C(=O)Nc2ccc3c(c2)OCO3)Oc2ncc(C#CC(C)(C)O)cc2C1=O,outcome,[1],inactive
same,outcome,[2],inactive
COc1ccc(C(=O)NC(=S)Nc2ccccc2N2CCOCC2)cc1[N+](=O)[O-],outcome,[1],inactive
COC(=O)C1=C(C)N(Cc2ccc(Br)cc2)C(=S)NC1c1ccc(OC)cc1 (configuration not stated),outcome,[1],inactive
same,outcome,[2],inactive
COC(=O)C1=C(C)N(Cc2ccc(Cl)cc2)C(=S)NC1c1cccc(Cl)c1 (configuration not stated),outcome,[1],inactive
COc1ccccc1NC(=S)NCc1ccccc1Cl,outcome,[1],inactive
same,outcome,[2],inactive
Cc1ccc(OCCn2c(=S)[nH]c3ccccc32)c(C(C)C)c1,outcome,[1],inactive
COc1cccc(C(=O)NC(=S)Nc2ccccc2N2CCOCC2)c1,outcome,[1],inactive
same,outcome,[2],inactive
COc1ccc(CNC(=S)NCc2ccc(OC(C)C)cc2)cc1,outcome,[1],inactive
same,outcome,[2],inactive
COc1ccccc1/C=N/NC(=S)NCc1ccco1,outcome,[1],inactive
same,outcome,[2],inactive
COc1ccc(N2CCN(C(=O)Cc3cccs3)CC2)cc1,outcome,[1],inactive
same,outcome,[2],inactive
COc1cc(OC)c(N(C)C(=O)c2cn(C)c(=O)c3cc(OC)c(OC)cc23)cc1Cl,outcome,[1],inactive
same,outcome,[2],inactive
NC(=S)N/N=C/c1ccc(-c2cc(Cl)ccc2Cl)o1,outcome,[1],inactive
COc1cc2c(C(=O)N(C)c3cc(Cl)ccc3OC)cn(C)c(=O)c2cc1OC,outcome,[1],inactive
same,outcome,[2],inactive
COC(=O)C1=C(C)N(Cc2ccccc2)C(=S)NC1c1ccc(Br)cc1 (configuration not stated),outcome,[1],inactive
same,outcome,[2],inactive
COC(=O)C1=C(C)N(Cc2ccc(F)cc2)C(=S)NC1c1cccc(Br)c1 (configuration not stated),outcome,[1],inactive
same,outcome,[2],inactive
COC(=O)C1=C(C)N(Cc2ccccc2)C(=S)N[C@H]1c1cccc(F)c1,outcome,[1],inactive
CCN1C(=S)N[C@@H](c2ccccc2)C(C(=O)OC)=C1C,outcome,[1],inactive
same,outcome,[2],inactive
COc1ccccc1C#Cc1ccc2c(c1)O[C@H](CN(C)C(C)=O)[C@H](C)CN([C@@H](C)CO)S2(=O)=O,outcome,[1],inactive
same,outcome,[2],inactive
O=C(NC(=S)Nc1ccccc1N1CCCC1)c1ccc([N+](=O)[O-])cc1,outcome,[1],inactive
same,outcome,[2],inactive
CCCOc1ccc(CNC(=S)NCc2ccc(OC(C)C)cc2)cc1,outcome,[1],inactive
same,outcome,[2],inactive
O=C(NC(=S)Nc1ccccc1N1CCOCC1)c1ccc(Br)cc1,outcome,[1],inactive
same,outcome,[2],inactive
COc1cccc(NC(=S)N2CCC(Cc3ccccc3)CC2)c1,outcome,[1],inactive
same,outcome,[2],inactive
Cc1ccccc1NC(=S)NC(=O)CCc1ccccc1,outcome,[1],inactive
same,outcome,[2],inactive
Cc1ccc(C(=O)NC(=S)Nc2ccc(N3CCOCC3)cc2)cc1,outcome,[1],inactive
same,outcome,[2],inactive
COC(=O)C1=C(C)N(CC(C)C)C(=S)NC1c1cccc(F)c1 (configuration not stated),outcome,[1],inactive
same,outcome,[2],inactive
O=C(C[C@H]1CC[C@@H]2[C@H](COC[C@@H](O)CN2C(=O)c2cnccn2)O1)NCc1ccc(Oc2ccccc2)cc1,outcome,[1],inactive
same,outcome,[2],inactive
CCCCN1C(=S)NC[C@@H]1Cc1ccccc1,outcome,[1],inactive
same,outcome,[2],inactive
Cc1cc(C)c2nc(N3CCN(C(=O)c4cccs4)CC3)sc2c1,outcome,[1],inactive
same,outcome,[2],inactive
COCC(=O)Nc1ccc2c(c1)C(=O)N(C)C[C@H](OC)[C@@H](C)CN(C(=O)c1ccccc1)[C@@H](C)CO2,outcome,[1],inactive
same,outcome,[2],inactive
C[C@@H]1CN([C@H](C)CO)C(=O)Cc2cc(NC(=O)NC3CCCCC3)ccc2O[C@@H]1CN(C)Cc1ccccc1,outcome,[1],inactive
same,outcome,[2],inactive
S=C(Nc1ccccc1Oc1ccccc1)Nc1cccc(Cl)c1Cl,outcome,[1],inactive
same,outcome,[2],inactive
CC(C)CC1(C)N=C(c2ccccc2)C(=S)N1 (configuration not stated),outcome,[1],inactive
same,outcome,[2],inactive
O=C(NC(=S)Nc1ccc(Br)cc1)C1CCC1,outcome,[1],inactive
same,outcome,[2],inactive
COC(=O)C1=C(C)N(CC(C)C)C(=S)NC1c1ccc(Cl)cc1 (configuration not stated),outcome,[1],inactive
same,outcome,[2],inactive
Cc1cc(Cl)ccc1NC(=S)NCc1ccc(F)cc1,outcome,[1],inactive
same,outcome,[2],inactive
COC(=O)C1=C(C)N(Cc2ccccc2)C(=S)NC1c1ccc(Cl)cc1 (configuration not stated),outcome,[1],inactive
same,outcome,[2],inactive
COc1cccc(NC(=S)NC(=O)Cc2ccc(Cl)cc2)c1,outcome,[1],inactive
same,outcome,[2],inactive
O=C(C1CCOCC1)N1CC[C@@H]2[C@@H](CO)Nc3ccc(Br)cc3[C@@H]21,outcome,[1],inactive
same,outcome,[2],inactive
O=C(NC(=S)Nc1ccccc1N1CCCC1)c1ccccc1[N+](=O)[O-],outcome,[1],inactive
same,outcome,[2],inactive
COC(=O)C1=C(C)N(CC(C)C)C(=S)NC1c1ccc(F)cc1 (configuration not stated),outcome,[1],inactive
same,outcome,[2],inactive
COC(=O)C1=C(C)N(Cc2ccc(Cl)cc2)C(=S)NC1c1ccc(F)cc1 (configuration not stated),outcome,[1],inactive
same,outcome,[2],inactive
COC(=O)C1=C(C)N(Cc2ccc(Br)cc2)C(=S)NC1c1cccc(Cl)c1 (configuration not stated),outcome,[1],inactive
same,outcome,[2],inactive
COC(=O)C1=C(C)N(Cc2ccccc2)C(=S)NC1c1cccc(Br)c1 (configuration not stated),outcome,[1],inactive
same,outcome,[2],inactive
O=C(NC(=S)Nc1ccccc1N1CCOCC1)c1cccc([N+](=O)[O-])c1,outcome,[1],inactive
same,outcome,[2],inactive
Cc1cc(C(=O)NC(=S)Nc2ccccc2N2CCOCC2)ccc1[N+](=O)[O-],outcome,[1],inactive
same,outcome,[2],inactive
CCC(=O)N(C)C[C@@H]1Oc2cc(C#CC(C)(C)O)ccc2S(=O)(=O)N([C@@H](C)CO)C[C@H]1C,outcome,[1],inactive
same,outcome,[2],inactive
CCCCNC(=S)N/N=C/c1ccc(C#N)cc1,outcome,[1],inactive
same,outcome,[2],inactive
C[C@@H]1CN([C@H](C)CO)C(=O)c2cc(C3=CCCCC3)cnc2O[C@H]1CN(C)C(=O)Cc1cccnc1,outcome,[1],inactive
same,outcome,[2],inactive
S=C(Nc1ccccc1)Nc1cc(Cl)ccc1Oc1ccccc1,outcome,[1],inactive
same,outcome,[2],inactive
O=C(N[C@@H]1CC[C@@H](CCn2cc(-c3ccccc3)nn2)O[C@H]1CO)c1cnccn1,outcome,[1],inactive
same,outcome,[2],inactive
COC(=O)C1=C(C)N(Cc2ccc(F)cc2)C(=S)NC1c1cccc(Cl)c1 (configuration not stated),outcome,[1],inactive
same,outcome,[2],inactive
CCOc1ccc(CNC(=S)NCc2ccc(OCC)cc2)cc1,outcome,[1],inactive
same,outcome,[2],inactive
COC(=O)C1=C(C)N(Cc2ccc(F)cc2)C(=S)NC1c1ccccc1 (configuration not stated),outcome,[1],inactive
same,outcome,[2],inactive
O=C(CN(c1ccc(F)cc1)S(=O)(=O)c1ccccc1)N1CCOCC1,outcome,[1],inactive
same,outcome,[2],inactive
S=C(NCc1ccccc1)NCC1COc2ccccc2O1 (configuration not stated),outcome,[1],inactive
same,outcome,[2],inactive
COc1ccc(CNC(=S)NCc2ccc(OC)cc2)cc1,outcome,[1],inactive
same,outcome,[2],inactive
CN(CC(=O)Nc1cccc(F)c1)C(=O)CCCc1cccs1,outcome,[3],inactive
same,outcome,[4],inactive
same,outcome,[5],inactive
same,outcome,[6],inactive
same,outcome,[7],inactive
Cn1c(SCC(=O)c2ccccc2)nnc1-c1ccccn1,outcome,[3],inactive
COC(=O)C1=C(C)N(Cc2ccc(Cl)cc2)C(=S)NC1c1ccccc1 (configuration not stated),outcome,[1],inactive
same,outcome,[2],inactive
CCOc1ccc2c(CC)cc(=O)oc2c1OCC,outcome,[3],inactive
same,outcome,[4],inactive
same,outcome,[5],inactive
same,outcome,[6],inactive
same,outcome,[7],inactive
Cc1ccc(NC(=O)C2CC(=O)N/C(=N/N=C/c3ccco3)S2)cc1C (configuration not stated),outcome,[3],inactive
same,outcome,[4],inactive
same,outcome,[5],inactive
same,outcome,[6],inactive
same,outcome,[7],inactive
COc1ccc(C2Nc3ccccc3C(=O)N2c2ccc(F)cc2)cc1CSc1ccccn1 (configuration not stated),outcome,[3],inactive
same,outcome,[4],inactive
CO[C@@H]1CN(C)C(=O)c2ccc(NC(C)=O)cc2OC[C@@H](C)N(C(=O)Cc2cccnc2)C[C@H]1C,outcome,[1],inactive
same,outcome,[2],inactive
Cc1ccc(C(=O)NC(=S)Nc2ccccc2N2CCCC2)cc1[N+](=O)[O-],outcome,[1],inactive
same,outcome,[2],inactive
